Results on one sequence are retold here after PMC7862700, “An all-to-all approach to the identification of sequence-specific readers for epigenetic DNA modifications on cytosine”.

Holding throughout (test): DAPPL (digital affinity profiling via proximity ligation, sequencing); 10 mM Tris-HCl pH 7.5, 50 mM NaCl, 1 mM DTT, 4% glycerol, room temperature, 30 min; GST-TFs on glutathione beads, 16-mer random dsDNA library, 0.1% formaldehyde crosslink after washing; high values mean tight binding
In one test the target is T1, FEV (Homo sapiens, UniProt Q99581 1-238).
T1 sequence: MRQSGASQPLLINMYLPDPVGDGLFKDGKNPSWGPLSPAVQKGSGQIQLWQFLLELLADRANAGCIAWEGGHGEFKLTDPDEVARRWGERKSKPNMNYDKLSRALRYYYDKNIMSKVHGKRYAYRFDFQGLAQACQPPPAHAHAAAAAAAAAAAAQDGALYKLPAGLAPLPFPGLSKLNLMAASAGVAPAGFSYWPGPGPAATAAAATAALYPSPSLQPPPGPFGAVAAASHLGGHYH
To be noted: protein: recombinant; tags: N-terminal GST; dsDNA, one strand shown. A digest of the protocol: (§1)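 After expression in yeast as GST fusions, human transcription factors were bound to glutathione beads, DNA-barcoded and mixed with a tag-only sample. The pools were incubated with 200 nmole of a 16-mer random double-stranded DNA library in Tris/NaCl/DTT/glycerol buffer (30 min, room temperature), washed and crosslinked with 0.1% formaldehyde. Proximity ligation with BsaI/T4 ligase ran for 1 h at 37 °C, before PCR amplification and sequencing on an Illumina NextSeq500. Binding signal is a hexamer's read frequency for a factor divided by its frequency for the tag-only sample.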

The next test concerns the target ETV5 (Homo sapiens, UniProt P41161 1-510). The following applies: protein: recombinant; tags: N-terminal GST; dsDNA, one strand shown. In short, it runs like this: as §1
The next test concerns the target HSF1 (Homo sapiens, UniProt Q00613 1-529). To be noted: protein: recombinant; tags: N-terminal GST; chain copies: 3; dsDNA, one strand shown. A digest of the protocol:
as §1

In a further test the target is T2, SPIC (Homo sapiens, UniProt Q8N5J4 1-248).
T2 sequence: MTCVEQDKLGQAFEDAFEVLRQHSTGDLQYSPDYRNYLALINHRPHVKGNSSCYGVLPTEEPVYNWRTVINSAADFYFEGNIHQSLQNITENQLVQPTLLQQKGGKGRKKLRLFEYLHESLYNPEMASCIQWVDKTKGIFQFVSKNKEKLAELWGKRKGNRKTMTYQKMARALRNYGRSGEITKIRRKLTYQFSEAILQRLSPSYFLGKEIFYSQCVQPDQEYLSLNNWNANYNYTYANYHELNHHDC
The following applies: protein: recombinant; tags: N-terminal GST; dsDNA, one strand shown. A digest of the protocol: as §1

The target of the next test is ELF4 (Homo sapiens, UniProt Q99607 1-663). To be noted: protein: recombinant; tags: N-terminal GST; dsDNA, one strand shown. A digest of the protocol:
as §1

In another test the target is T3, ELK4 (Homo sapiens, UniProt P28324-2 1-405).
T3 sequence: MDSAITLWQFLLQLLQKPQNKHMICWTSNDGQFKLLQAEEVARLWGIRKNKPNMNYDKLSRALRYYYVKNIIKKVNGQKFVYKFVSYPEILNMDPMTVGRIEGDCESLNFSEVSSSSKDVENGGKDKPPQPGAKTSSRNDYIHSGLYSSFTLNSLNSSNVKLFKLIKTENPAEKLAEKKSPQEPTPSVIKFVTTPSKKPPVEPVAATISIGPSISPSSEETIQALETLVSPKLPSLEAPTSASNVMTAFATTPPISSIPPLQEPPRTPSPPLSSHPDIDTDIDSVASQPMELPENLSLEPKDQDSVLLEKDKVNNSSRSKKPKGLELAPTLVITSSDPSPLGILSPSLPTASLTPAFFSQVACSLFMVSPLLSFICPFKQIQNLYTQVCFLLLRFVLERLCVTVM
To be noted: protein: recombinant; tags: N-terminal GST; dsDNA, one strand shown. In short, it runs like this:
as §1

For the next test, the target named is T4, ETV2 (Homo sapiens, UniProt O00321 1-342).
T4 sequence: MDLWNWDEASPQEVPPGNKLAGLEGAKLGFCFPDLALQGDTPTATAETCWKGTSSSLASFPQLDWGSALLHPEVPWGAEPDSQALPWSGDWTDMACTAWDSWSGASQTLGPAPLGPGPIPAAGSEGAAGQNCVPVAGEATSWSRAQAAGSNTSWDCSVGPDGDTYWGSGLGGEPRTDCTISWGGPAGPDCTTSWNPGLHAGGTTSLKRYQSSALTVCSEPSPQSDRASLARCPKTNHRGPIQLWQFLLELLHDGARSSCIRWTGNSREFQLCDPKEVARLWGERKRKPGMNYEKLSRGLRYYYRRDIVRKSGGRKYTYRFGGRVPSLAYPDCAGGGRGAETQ
To be noted: protein: recombinant; tags: N-terminal GST; dsDNA, one strand shown. In short, it runs like this:
as §1

The target of a further test is T5, ELF3 (Homo sapiens, UniProt P78545 1-371).
T5 sequence: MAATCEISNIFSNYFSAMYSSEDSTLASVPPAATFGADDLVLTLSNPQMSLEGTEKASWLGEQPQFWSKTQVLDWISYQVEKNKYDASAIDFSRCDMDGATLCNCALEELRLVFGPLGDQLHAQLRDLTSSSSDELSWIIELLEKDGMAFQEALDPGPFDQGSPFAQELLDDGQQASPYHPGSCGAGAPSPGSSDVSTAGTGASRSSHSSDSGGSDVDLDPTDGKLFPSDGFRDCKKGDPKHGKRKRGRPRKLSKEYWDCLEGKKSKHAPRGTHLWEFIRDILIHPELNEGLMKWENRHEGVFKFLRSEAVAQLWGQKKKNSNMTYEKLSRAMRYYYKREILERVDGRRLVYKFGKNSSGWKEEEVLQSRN
The following applies: protein: recombinant; tags: N-terminal GST; dsDNA, one strand shown. A digest of the protocol:
as §1

The target in a further test is CRX (Homo sapiens, UniProt O43186 1-299). The following applies: protein: recombinant; tags: N-terminal GST; dsDNA, one strand shown. A digest of the protocol: as §1
The next test deals with ETV1 (Homo sapiens, UniProt P50549 1-477). The following applies: protein: recombinant; tags: N-terminal GST; dsDNA, one strand shown. In short, it runs like this:
as §1

In another test the target is T6, ERF (Homo sapiens, UniProt P50548 1-548).
T6 sequence: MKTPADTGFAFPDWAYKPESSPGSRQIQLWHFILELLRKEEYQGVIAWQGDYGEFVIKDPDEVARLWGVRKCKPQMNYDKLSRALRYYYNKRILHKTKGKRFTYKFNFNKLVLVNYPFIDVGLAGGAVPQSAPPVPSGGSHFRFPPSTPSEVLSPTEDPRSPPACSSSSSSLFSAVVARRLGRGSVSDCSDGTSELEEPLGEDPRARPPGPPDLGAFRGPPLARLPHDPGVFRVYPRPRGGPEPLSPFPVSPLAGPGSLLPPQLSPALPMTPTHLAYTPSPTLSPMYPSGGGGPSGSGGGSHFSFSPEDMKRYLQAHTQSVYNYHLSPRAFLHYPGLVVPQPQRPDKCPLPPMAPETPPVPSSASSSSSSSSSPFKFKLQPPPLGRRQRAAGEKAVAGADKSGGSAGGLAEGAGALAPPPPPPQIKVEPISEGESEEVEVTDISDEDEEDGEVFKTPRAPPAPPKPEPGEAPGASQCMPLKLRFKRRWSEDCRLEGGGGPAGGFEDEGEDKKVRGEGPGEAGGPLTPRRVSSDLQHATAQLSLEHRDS
To be noted: protein: recombinant; tags: N-terminal GST; dsDNA, one strand shown. In short, it runs like this: as §1

The target of a further test is T7, ETV3L (Homo sapiens, UniProt Q6ZN32 1-361).
T7 sequence: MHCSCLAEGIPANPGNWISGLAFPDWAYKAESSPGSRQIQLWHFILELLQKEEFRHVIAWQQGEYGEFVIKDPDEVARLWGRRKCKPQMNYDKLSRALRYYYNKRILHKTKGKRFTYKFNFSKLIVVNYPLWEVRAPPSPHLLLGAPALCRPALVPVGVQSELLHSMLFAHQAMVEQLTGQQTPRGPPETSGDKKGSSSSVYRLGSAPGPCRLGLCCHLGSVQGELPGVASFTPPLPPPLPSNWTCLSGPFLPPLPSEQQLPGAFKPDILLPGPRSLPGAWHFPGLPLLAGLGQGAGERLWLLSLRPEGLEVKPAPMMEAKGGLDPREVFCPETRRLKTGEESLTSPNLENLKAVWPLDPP
The following applies: protein: recombinant; tags: N-terminal GST; dsDNA, one strand shown. A digest of the protocol: as §1

Another test deals with T8, ETS2 (Homo sapiens, UniProt P15036 1-469).
T8 sequence: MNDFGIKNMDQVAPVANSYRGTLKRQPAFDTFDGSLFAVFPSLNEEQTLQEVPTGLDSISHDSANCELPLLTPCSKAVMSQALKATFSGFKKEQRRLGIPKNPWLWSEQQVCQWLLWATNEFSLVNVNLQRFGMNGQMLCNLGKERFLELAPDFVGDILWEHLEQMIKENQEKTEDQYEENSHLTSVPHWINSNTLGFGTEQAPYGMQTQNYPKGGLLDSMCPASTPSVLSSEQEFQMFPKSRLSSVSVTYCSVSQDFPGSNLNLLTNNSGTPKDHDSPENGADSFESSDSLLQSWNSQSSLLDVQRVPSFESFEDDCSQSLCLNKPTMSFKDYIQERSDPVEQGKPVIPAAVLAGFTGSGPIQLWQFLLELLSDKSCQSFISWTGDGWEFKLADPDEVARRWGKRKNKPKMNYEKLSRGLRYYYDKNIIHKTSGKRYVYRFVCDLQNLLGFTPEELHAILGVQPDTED
The following applies: protein: recombinant; tags: N-terminal GST; dsDNA, one strand shown. A digest of the protocol: as §1

A further test concerns the target T9, SPDEF (Homo sapiens, UniProt O95238 1-335).
T9 sequence: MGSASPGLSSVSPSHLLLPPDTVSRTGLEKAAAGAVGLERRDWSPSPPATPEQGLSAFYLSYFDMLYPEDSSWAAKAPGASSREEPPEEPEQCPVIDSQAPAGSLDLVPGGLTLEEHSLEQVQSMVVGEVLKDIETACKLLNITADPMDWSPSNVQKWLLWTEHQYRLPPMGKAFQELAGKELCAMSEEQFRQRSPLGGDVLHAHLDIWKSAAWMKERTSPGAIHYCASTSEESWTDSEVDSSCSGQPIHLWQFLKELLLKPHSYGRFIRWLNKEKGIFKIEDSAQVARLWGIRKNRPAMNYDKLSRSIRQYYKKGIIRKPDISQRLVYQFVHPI
To be noted: protein: recombinant; tags: N-terminal GST; dsDNA, one strand shown. In short, it runs like this:
as §1

For a further test, the target named is T10, ETV7 (Homo sapiens, UniProt Q9Y603 1-341).
T10 sequence: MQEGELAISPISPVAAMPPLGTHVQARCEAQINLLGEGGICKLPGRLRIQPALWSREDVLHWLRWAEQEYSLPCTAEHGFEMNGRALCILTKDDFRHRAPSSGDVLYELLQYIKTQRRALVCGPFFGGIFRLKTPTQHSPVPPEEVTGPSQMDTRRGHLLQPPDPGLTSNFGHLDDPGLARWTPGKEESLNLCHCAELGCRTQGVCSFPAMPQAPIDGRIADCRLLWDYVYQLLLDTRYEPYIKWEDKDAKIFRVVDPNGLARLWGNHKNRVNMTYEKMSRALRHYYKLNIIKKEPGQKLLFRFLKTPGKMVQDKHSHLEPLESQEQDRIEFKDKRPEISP
To be noted: protein: recombinant; tags: N-terminal GST; dsDNA, one strand shown. In short, it runs like this: as §1

The target of another test is T11, ELF5 (Homo sapiens, UniProt Q9UKW6-2 1-255).
T11 sequence: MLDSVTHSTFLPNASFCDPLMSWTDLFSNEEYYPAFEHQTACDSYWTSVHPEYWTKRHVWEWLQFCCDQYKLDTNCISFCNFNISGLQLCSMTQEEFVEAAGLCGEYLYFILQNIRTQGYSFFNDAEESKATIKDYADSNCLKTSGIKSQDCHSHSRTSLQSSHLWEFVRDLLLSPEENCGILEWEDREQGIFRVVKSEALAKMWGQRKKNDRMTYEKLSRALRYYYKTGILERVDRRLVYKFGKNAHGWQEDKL
The following applies: protein: recombinant; tags: N-terminal GST; dsDNA, one strand shown. In short, it runs like this:
as §1

A further test addresses T12, ETV3 (Homo sapiens, UniProt P41162-2 1-143).
T12 sequence: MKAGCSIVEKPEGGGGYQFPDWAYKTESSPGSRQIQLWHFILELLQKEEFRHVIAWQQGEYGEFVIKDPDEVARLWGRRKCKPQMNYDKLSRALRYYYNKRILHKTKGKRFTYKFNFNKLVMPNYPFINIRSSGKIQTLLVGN
To be noted: protein: recombinant; tags: N-terminal GST; dsDNA, one strand shown. A digest of the protocol:
as §1

In the next test the target is ETV6 (Homo sapiens, UniProt P41212 1-452). To be noted: protein: recombinant; tags: N-terminal GST; dsDNA, one strand shown. A digest of the protocol:
as §1

Chain of ETV5 (P41161 whole entry): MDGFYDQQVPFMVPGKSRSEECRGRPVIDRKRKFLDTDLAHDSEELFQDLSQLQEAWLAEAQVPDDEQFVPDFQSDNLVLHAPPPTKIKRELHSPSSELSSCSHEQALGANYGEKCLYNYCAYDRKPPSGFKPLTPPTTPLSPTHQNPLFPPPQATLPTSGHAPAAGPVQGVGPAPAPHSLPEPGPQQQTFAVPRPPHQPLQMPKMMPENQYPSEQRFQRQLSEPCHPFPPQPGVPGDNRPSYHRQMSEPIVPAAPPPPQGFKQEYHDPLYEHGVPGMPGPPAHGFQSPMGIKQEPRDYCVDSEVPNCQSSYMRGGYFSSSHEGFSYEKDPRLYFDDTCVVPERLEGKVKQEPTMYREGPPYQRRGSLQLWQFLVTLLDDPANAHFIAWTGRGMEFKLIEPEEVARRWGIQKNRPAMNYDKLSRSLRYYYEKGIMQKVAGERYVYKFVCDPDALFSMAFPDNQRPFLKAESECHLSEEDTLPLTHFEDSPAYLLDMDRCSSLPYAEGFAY
Chain of ETV6 (P41212 whole entry): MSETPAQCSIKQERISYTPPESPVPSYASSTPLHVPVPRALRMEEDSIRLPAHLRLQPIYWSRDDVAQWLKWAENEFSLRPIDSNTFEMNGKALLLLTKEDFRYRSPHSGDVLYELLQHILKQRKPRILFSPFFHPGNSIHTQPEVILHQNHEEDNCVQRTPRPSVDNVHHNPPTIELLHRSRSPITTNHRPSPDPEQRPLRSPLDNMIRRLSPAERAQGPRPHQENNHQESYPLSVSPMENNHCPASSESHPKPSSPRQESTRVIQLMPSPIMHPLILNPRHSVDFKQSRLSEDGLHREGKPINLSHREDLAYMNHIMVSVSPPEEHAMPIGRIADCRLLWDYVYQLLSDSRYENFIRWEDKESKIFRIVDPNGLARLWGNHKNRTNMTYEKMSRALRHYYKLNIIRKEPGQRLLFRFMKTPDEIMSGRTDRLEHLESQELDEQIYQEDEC
Chain of ETV1 (P50549 whole entry): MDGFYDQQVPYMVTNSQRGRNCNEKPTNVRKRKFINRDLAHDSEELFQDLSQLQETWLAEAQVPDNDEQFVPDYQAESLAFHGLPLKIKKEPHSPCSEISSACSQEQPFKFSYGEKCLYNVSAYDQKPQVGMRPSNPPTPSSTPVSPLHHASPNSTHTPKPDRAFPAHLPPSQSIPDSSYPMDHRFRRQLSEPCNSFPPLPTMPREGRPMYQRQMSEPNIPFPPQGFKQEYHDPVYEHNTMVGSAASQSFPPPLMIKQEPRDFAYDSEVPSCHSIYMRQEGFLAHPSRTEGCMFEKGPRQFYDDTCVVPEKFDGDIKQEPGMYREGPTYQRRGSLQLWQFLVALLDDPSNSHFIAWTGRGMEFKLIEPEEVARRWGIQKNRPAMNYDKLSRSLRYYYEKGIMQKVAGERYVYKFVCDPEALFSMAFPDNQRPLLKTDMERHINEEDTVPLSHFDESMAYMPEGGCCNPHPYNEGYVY
Chain of CRX (O43186 whole entry): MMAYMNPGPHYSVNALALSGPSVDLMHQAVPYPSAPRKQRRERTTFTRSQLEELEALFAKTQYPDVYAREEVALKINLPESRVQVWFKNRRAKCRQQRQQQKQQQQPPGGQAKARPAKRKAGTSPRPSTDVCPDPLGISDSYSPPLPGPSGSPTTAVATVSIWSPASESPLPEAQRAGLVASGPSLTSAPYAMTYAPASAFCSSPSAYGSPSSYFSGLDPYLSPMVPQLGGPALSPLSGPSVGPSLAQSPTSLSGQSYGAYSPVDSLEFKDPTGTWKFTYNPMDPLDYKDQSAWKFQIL
Chain of HSF1 (Q00613 whole entry): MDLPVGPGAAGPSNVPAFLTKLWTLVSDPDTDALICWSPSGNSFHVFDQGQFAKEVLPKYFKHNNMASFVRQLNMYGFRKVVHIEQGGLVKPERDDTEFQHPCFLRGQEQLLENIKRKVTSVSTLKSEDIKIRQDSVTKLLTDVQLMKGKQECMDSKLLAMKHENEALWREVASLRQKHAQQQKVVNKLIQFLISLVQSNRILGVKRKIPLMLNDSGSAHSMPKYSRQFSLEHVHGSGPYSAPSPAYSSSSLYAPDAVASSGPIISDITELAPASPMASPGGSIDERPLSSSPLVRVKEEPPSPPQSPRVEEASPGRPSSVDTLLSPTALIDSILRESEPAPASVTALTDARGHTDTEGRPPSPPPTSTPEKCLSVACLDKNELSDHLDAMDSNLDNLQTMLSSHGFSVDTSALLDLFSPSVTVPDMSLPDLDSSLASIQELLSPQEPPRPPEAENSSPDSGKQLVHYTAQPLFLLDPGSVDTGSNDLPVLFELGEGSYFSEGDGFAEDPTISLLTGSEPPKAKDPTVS
Chain of ELF4 (Q99607 whole entry): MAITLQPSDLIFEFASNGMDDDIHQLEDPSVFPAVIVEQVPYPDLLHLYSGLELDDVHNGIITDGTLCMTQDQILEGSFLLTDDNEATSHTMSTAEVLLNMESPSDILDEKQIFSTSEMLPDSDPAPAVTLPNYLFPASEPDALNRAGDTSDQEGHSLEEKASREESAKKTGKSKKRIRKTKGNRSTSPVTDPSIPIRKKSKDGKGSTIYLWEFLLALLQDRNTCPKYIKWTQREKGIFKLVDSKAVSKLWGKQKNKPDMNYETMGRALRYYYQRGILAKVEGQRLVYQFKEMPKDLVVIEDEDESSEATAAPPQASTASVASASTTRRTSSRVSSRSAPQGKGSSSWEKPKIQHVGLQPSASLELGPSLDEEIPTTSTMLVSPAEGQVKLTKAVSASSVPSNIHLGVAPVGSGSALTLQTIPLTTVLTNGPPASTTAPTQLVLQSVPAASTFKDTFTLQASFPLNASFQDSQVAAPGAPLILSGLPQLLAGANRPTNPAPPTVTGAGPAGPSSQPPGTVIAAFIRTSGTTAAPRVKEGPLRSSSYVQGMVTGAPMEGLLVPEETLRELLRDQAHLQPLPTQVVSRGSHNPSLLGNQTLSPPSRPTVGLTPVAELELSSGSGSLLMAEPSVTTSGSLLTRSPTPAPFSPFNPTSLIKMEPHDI

Regarding TTGAAT, the binding signal with FEV was 1.03 fold enrichment (6-mer frequency, TF over GST control); in the test with ETV5, 1.07 fold enrichment (6-mer frequency, TF over GST control); with HSF1, 1.09 fold enrichment (6-mer frequency, TF over GST control); in the test with SPIC, 1.16 fold enrichment (6-mer frequency, TF over GST control); with ELF4, 1.12 fold enrichment (6-mer frequency, TF over GST control); with ELK4, 1.05 fold enrichment (6-mer frequency, TF over GST control). Also, the binding signal with ETV2 was 1.04 fold enrichment (6-mer frequency, TF over GST control); with ELF3, 1.1 fold enrichment (6-mer frequency, TF over GST control); with CRX, 1.17 fold enrichment (6-mer frequency, TF over GST control); with ETV1 it was 1.11 fold enrichment (6-mer frequency, TF over GST control); in the test with ERF it was 1.05 fold enrichment (6-mer frequency, TF over GST control); with ETV3L, 1.01 fold enrichment (6-mer frequency, TF over GST control). The binding signal was 1.06 fold enrichment (6-mer frequency, TF over GST control) in the test with ETS2; 1.17 fold enrichment (6-mer frequency, TF over GST control) in the test with SPDEF; 1.09 fold enrichment (6-mer frequency, TF over GST control) with ETV7; 1.09 fold enrichment (6-mer frequency, TF over GST control) with ELF5; 1.02 fold enrichment (6-mer frequency, TF over GST control) with ETV3; 1.03 fold enrichment (6-mer frequency, TF over GST control) in the test with ETV6.
